In the library only some 18% were active in any assay of this set; here they are far more common.
TDP1 cell noCPT – qHTS for Inhibitors of human tyrosyl-DNA phosphodiesterase 1 (TDP1): qHTS in cells in absence of CPT. AID 686978, 2013. hit rate 15% among 420,000. Potency, µM (titrated, usually from 46.2 µM), without a hit: top-dose activity change, negative = growth inhibition, actives largely listed as inhibitors. DT40 Tdp1-/- hTDP1 cells, no CPT, ATP luminescence, 48 h; note: potency is the fitted concentration of half-maximal effect; nearly all actives have a fitted effect of over 55% in size
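Chicken DT40 Tdp1-/- cells complemented with human TDP1, screened without camptothecin (DMSO vehicle only), 400 cells/well. Compounds pin-transferred, cells incubated at 37 °C for at least 48 hr. Growth read as ATP-dependent luminescence (CellTiter-Glo, 30 min at RT).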
IL1B secr inh – qHTS for Inhibitors of Inflammasome Signaling: IL-1-beta AlphaLISA Primary Screen | hit rate 4.7% among 360,000 | activity change, % at 57.5 µM | THP-1 LPS/ATP IL-1B secretion, AlphaLISA, 16 h; stronger effect = lower value; in the data active = activity change below about -50%; inconclusive = mostly about -30% to -49%
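Secreted IL-1B measured by AlphaLISA bead assay after 16 h compound exposure of THP-1 cells; compounds (final up to 57.5 uM) added 1 h before LPS (250 ng/mL) and ATP (1.25 mM) stimulation; lower signal means less secretion.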
CtBP-E1A blk – qHTS Assay for Inhibitors of the CtBP/E1A Interaction; AID 651724, 2012; AlphaScreen GST-E1A/His-CtBP binding, 1536-well; stronger effect = lower value; activity change, % (test concentration not listed); hit rate 0.49% among 340,000; in the data active = activity change below about -65%; inconclusive = mostly about -30% to -63%
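Steps: dispense buffer (Tris pH 8.0, NaCl 300 mM, TCEP 1 mM, BSA, Tween 20); add 5X protein mix (GST-E1A, His-CtBP, 125 nM each); pin 23 nL compound; 2 h at 37 °C, dark; add 5X beads (50 ug/mL); 1 h; read.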
TDP1 inh – qHTS Assay for Inhibitors of Tyrosyl-DNA Phosphodiesterase (TDP1); Potency, µM (series often up to 130 µM), inactives show at the top dose activity change, negative = inhibition, most hits filed as inhibitors; recombinant TDP1, AlphaScreen DNA substrate cleavage; Tyrosyl-DNA phosphodiesterase 1 (Homo sapiens), Q9NUW8; hit rate 0.28% among 350,000; AID 485290, 2010; note: potency is the fitted concentration of half-maximal effect; nearly all actives have a fitted effect of over 40% in size
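Recombinant human Tdp1 (E. coli-expressed, 1 nM final) preincubated with compounds 15 min at room temperature, then 5'-biotin/3'-phosphotyrosine-FITC DNA substrate (15 nM final) added for 5 min. AlphaScreen beads (10 ug/ml final) added 10 min; cleavage lowers signal.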
Six1-Eya2 inh – qHTS Assay for Inhibitors of the Six1/Eya2 Interaction; AID 651725, 2012; hit rate 0.56% among 360,000; Homeobox protein SIX1 (Homo sapiens) + Protein phosphatase EYA2 (Homo sapiens), …; AlphaScreen GST-Six1/His-Eya2 binding, biochemical; stronger effect = lower value; activity change, % (no concentration beside the values); in the data active = activity change below about -65%; inconclusive = mostly about -30% to -63%
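Six1/Eya2 binding was read as AlphaScreen signal after compounds were pinned into GST-Six1 plus His-tagged Eya2 (5X stock 250/500 nM) in pH 8.0 Tris/NaCl/TCEP buffer, beads added, then incubated 1 h, 37 C, dark.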
DT40 TDP1 CPT – qHTS for Inhibitors of human tyrosyl-DNA phosphodiesterase 1 (TDP1): qHTS in cells in presence of CPT; chicken DT40 Tdp1-/-;hTDP1 cells + 20 nM CPT, ATP luminescence, 48 h; Potency, µM (highest dose often 46.2 µM), for the others: at the highest dose activity change, negative = growth inhibition, usual class: inhibitors; hit rate 12% among 420,000; AID 686979, 2013; note: potency is the fitted concentration of half-maximal effect; nearly all actives have a fitted effect of over 55% in size
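Cell growth measured by CellTiter-Glo luminescence after a minimum 48 h, 37 C compound exposure with 20 nM CPT in Tdp1-knockout DT40 cells stably expressing hTDP1, seeded 400/well; qHTS titration format.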
The depositor's hits bear a star; [ ] = remark or other dose. Unless noted, calls come from the whole dose curve; as a rule, active = well fitted curve in the direction sought with a large enough effect; inconclusive = small, poorly fitted or top-dose-only effect, or another doubt; inactive = no such curve, though single readings can be large; an effect the other way counts as inactive or inconclusive. % is set by controls: 0 for no effect and ±100 for the full control effect.

Results for CCOc1ccc(Cn2c(CNS(=O)(=O)c3cccs3)nc3cccnc32)cc1 ?
TDP1 cell noCPT: 23µM*; TDP1 inh: 5%; DT40 TDP1 CPT: inconclusive

How did COC(=O)C1=CN(c2ccc(Oc3ccccc3)cc2)C(N)=C(C#N)C1c1cccc(OC)c1OC (configuration not stated) do in these assays?
TDP1 cell noCPT: 13µM*; IL1B secr inh: 35; CtBP-E1A blk: -14; Six1-Eya2 inh: -14; DT40 TDP1 CPT: 15µM*

How did CCOc1cc(/C=N/NC(N)=O)ccc1OC(=O)c1ccc(C)cc1 do in these assays?
TDP1 inh: 3%

What do the screens show for `Cc1nnc2sc(-c3csc4c3CCCC4)nn12`?
TDP1 cell noCPT: -8%; IL1B secr inh: 23; CtBP-E1A blk: -15; TDP1 inh: 0%; Six1-Eya2 inh: -5; DT40 TDP1 CPT: 14%

Results for COc1ccc(S(=O)(=O)NCC(c2cccnc2)N2CCN(c3ccccc3)CC2)cc1C (configuration not stated) ?
TDP1 cell noCPT: inconclusive; IL1B secr inh: -5; CtBP-E1A blk: -3; TDP1 inh: 4%; Six1-Eya2 inh: -6; DT40 TDP1 CPT: inconclusive

Results for O=C(c1ccc(Br)cc1)N1CCCC1 ?
TDP1 cell noCPT: 2%; IL1B secr inh: 0; CtBP-E1A blk: -6; TDP1 inh: 3%; Six1-Eya2 inh: 0; DT40 TDP1 CPT: -12%

What do the screens show for `Cc1nn(CC(=O)NC2CCC(C)CC2)c(=O)c(C#N)c1C` (configuration not stated)?
TDP1 cell noCPT: 2%; IL1B secr inh: 16; CtBP-E1A blk: -2; Six1-Eya2 inh: 6; DT40 TDP1 CPT: 1%

How did NC(=O)c1ccccc1NC(=O)CN1CCN(Cc2ccccc2)CC1 do in these assays?
TDP1 cell noCPT: -3%; IL1B secr inh: 9; CtBP-E1A blk: -6; Six1-Eya2 inh: -16; DT40 TDP1 CPT: -8%

Results for COc1cccc(/C(C)=N/NS(=O)(=O)c2ccc(Cl)cc2)c1 ?
TDP1 cell noCPT: 4%; IL1B secr inh: 26; CtBP-E1A blk: 7; TDP1 inh: 0%; Six1-Eya2 inh: 20; DT40 TDP1 CPT: 3%

Results for CCOc1ccc2nc(N(CCN(C)C)C(=O)c3cc4ccccc4cc3OC)sc2c1 ?
TDP1 cell noCPT: inconclusive; IL1B secr inh: inconclusive; TDP1 inh: 12%; Six1-Eya2 inh: inconclusive; DT40 TDP1 CPT: inconclusive

Results for CN(CC(=O)Nc1ccc(Cl)c(C(F)(F)F)c1)C(=O)CC1Sc2ccccc2NC1=O (configuration not stated) ?
TDP1 cell noCPT: 13µM*; IL1B secr inh: inconclusive; CtBP-E1A blk: 1; TDP1 inh: 2%; Six1-Eya2 inh: -1; DT40 TDP1 CPT: 13µM*

How did O=C(CCS(=O)(=O)c1ccccc1)Nc1nc(-c2ccc(F)cc2)cs1 do in these assays?
TDP1 cell noCPT: inconclusive; IL1B secr inh: -77*; CtBP-E1A blk: 1; Six1-Eya2 inh: 2; DT40 TDP1 CPT: inconclusive

How did O=C(N/N=C/c1ccco1)c1cc(-c2ccc3ccccc3c2)n[nH]1 do in these assays?
TDP1 cell noCPT: 23µM*; IL1B secr inh: -67*; CtBP-E1A blk: -29; TDP1 inh: 5%; Six1-Eya2 inh: inconclusive; DT40 TDP1 CPT: 13µM*

How did Cc1ccc(CSC2=Nc3ccccc3C3=NC(CC(=O)NC4CCCCC4)C(=O)N23)cc1 (configuration not stated) do in these assays?
TDP1 cell noCPT: 1.2µM*; TDP1 inh: 7%; DT40 TDP1 CPT: 1.2µM*

Screens (PubChem)
